Measurements as given in PubChem BioAssay (EPA / NIEHS).
The source made the active and inactive calls. The calls were made as follows: active = hit-call score of the fitted dose curve at least 0.9, where 1 is the maximum; inactive = score below 0.9.

How the values were obtained:
[1] = read-out: Interleukin-1 alpha (IL1a), IL1A (gene 3552); test: BSK_KF3CT_IL1a: BioMAP Diversity Plus: KF3CT Assay for Interleukin-1 alpha (IL1a) Biomarker Activity (AID 2283070); conditions: primary human keratinocytes with fibroblasts; actives raise or lower the signal
Summary of the method: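 Chemicals were dosed onto co-cultured human keratinocytes and foreskin fibroblasts, IL-1a was quantified by ELISA at 24 h, and activity was fitted in both directions relative to DMSO controls.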

[2] = read-out: TIMP metallopeptidase inhibitor 2 (TIMP2), TIMP2 (gene 7077); test: BSK_KF3CT_TIMP2: BioMAP Diversity Plus: KF3CT Assay for TIMP metallopeptidase inhibitor 2 (TIMP2) Biomarker Activity (AID 2283071); conditions: primary human keratinocytes with fibroblasts; actives raise or lower the signal
Summary of the method: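 Human primary keratinocyte/foreskin fibroblast co-culture dosed with chemical and sampled at 24 h. TIMP-2 levels quantified by ELISA; bidirectional fitting against DMSO negative control as baseline.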

[3] = read-out: C-C motif chemokine 2 (Homo sapiens) (UniProt P13500); test: BSK_KF3CT_MCP1: BioMAP Diversity Plus: KF3CT Assay for Monocyte Chemoattractant Protein 1 (MCP1/CCL2) Biomarker Activity (AID 2283073); conditions: primary human keratinocytes with fibroblasts; actives raise or lower the signal
Summary of the method: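 KF3CT skin co-culture (keratinocytes/foreskin fibroblasts), 24 h post-dose; MCP-1 by ELISA; gain/loss of signal fit bidirectionally vs DMSO baseline.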

[4] = read-out: Matrix Metallopeptidase 9 (MMP9), MMP9 (gene 4318); test: BSK_KF3CT_MMP9: BioMAP Diversity Plus: KF3CT Assay for Matrix Metallopeptidase 9 (MMP9) Biomarker Activity (AID 2283074); conditions: primary human keratinocytes with fibroblasts; actives raise or lower the signal;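 as to AC50: MMP9 protein level quantified by ELISA in the co-culture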
Summary of the method: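 Human keratinocyte/foreskin fibroblast co-culture; compound added; 24 h; MMP-9 by ELISA; bidirectional fit vs DMSO baseline.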

[5] = read-out: urokinase plasminogen activator (uPA), PLAU (gene 5328); test: BSK_KF3CT_uPA: BioMAP Diversity Plus: KF3CT Assay for urokinase plasminogen activator (uPA) Biomarker Activity (AID 2283075); conditions: primary human keratinocytes with fibroblasts; actives raise or lower the signal
Summary of the method: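 ELISA readout of uPA, analyzed for signal gain or loss relative to DMSO, from a human primary keratinocyte–foreskin fibroblast co-culture measured 24 h after chemical treatment.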

CD40, CD40 (gene 958) = test: BSK_LPS_CD40: BioMAP Diversity Plus: LPS Assay for CD40 Biomarker Activity (AID 2283076); conditions: primary human HUVEC with PBMC; actives raise or lower the signal
Summary of the method: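 ELISA readout of CD40 in HUVEC/PBMC co-culture (BSK_LPS system), 24 h post-dosing; bidirectional curve fit, DMSO baseline; parallel SRB total-protein staining for cytotoxicity.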

[6] = read-out: E-selectin (Homo sapiens) (UniProt P16581); test: BSK_LPS_Eselectin: BioMAP Diversity Plus: LPS Assay for Eselectin Biomarker Activity (AID 2283077); conditions: primary human HUVEC with PBMC; actives raise or lower the signal
Summary of the method: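 ELISA readout of E-selectin, 24 h post-dose, HUVEC + PBMC co-culture (LPS system). Gain or loss of signal vs DMSO baseline, bidirectional fit.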

[7] = read-out: Interleukin-8 (IL8), CXCL8 (gene 3576); test: BSK_LPS_IL8: BioMAP Diversity Plus: LPS Assay for Interleukin-8 (IL8) Biomarker Activity (AID 2283078); conditions: primary human HUVEC with PBMC; actives raise or lower the signal
Summary of the method: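 HUVEC + PBMC co-culture, LPS-activated; test chemicals dosed, IL-8 read by ELISA at 24 h. Bidirectional curve fit vs DMSO baseline (gain or loss of signal).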

[8] = BSK_LPS_SRB: Viability Assessment in the BioMAP Diversity Plus: LPS Assay (AID 2283079); conditions: primary human HUVEC with PBMC;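 also: total protein by sulforhodamine B absorbance as a cytotoxicity measure; measured one day after compound addition; fitted in both directions against DMSO so loss or gain of signal counts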
Summary of the method: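 HUVEC + PBMC co-culture, LPS-stimulated; compound 24 h. 10% TCA fix, 0.1% SRB stain, A560. Bidirectional fit vs DMSO.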

[9] = read-out: Interleukin-1 alpha (IL1a), IL1A (gene 3552); test: BSK_LPS_IL1a: BioMAP Diversity Plus: LPS Assay for Interleukin-1 alpha (IL1a) Biomarker Activity (AID 2283080); conditions: primary human HUVEC with PBMC; actives raise or lower the signal
Summary of the method: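 HUVEC/PBMC co-culture, LPS system; 24 h after dosing; IL-1a by ELISA; gain or loss of signal fitted bidirectionally vs DMSO baseline.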

Measured: AC50

Chain of E-selectin (Homo sapiens) (P16581 whole entry, looked up): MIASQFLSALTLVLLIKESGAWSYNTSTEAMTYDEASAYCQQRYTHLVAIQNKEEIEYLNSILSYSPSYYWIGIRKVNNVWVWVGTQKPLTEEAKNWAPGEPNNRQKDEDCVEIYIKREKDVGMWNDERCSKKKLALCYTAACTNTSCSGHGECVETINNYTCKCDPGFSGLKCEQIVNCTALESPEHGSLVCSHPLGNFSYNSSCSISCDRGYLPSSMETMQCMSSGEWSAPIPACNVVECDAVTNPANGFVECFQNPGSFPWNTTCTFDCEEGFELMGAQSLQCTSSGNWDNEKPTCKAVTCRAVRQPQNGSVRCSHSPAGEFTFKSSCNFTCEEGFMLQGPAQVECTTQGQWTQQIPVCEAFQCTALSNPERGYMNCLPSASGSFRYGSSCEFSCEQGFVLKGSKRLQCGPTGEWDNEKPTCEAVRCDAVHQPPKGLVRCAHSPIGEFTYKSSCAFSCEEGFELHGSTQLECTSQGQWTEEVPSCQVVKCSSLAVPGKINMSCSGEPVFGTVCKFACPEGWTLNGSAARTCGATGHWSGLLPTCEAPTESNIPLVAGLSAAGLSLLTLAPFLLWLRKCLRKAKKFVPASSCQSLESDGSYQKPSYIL

NC(=O)C(F)(F)C(F)(F)C(F)(F)F
inactive: [1] | [2] | [3] | [4] | [5] | CD40, CD40 (gene 958) | [6] | [7] | [8] | [9]

OCC(O)CC(F)(F)C(F)(F)C(F)(F)C(F)(F)F (stereo not drawn)
inactive: [1] | [2] | [3] | [4] | [5] | CD40, CD40 (gene 958) | [6] | [7] | [8] | [9]

O=C(O)C(F)(F)C(F)(F)C(F)(F)C(F)(F)C(F)(F)C(F)(F)C(F)F
inactive: [1] | [2] | [3] | [4] | [5] | CD40, CD40 (gene 958) | [6] | [8] | [9]

CCN(CC)c1ccc2c(c1)Oc1cc(N(CC)CC)ccc1C21OC(=O)c2ccccc21
inactive: [1] | [2] | [3] | [4] | [5] | CD40, CD40 (gene 958) | [6] | [8] | [9]

CCOC(=O)CC(=O)C(F)(F)C(F)(F)F
inactive: [1] | [2] | [3] | [4] | [5] | CD40, CD40 (gene 958) | [6] | [8] | [9]

C[Si](Cl)(Cl)CCC(F)(F)C(F)(F)C(F)(F)C(F)(F)C(F)(F)C(F)(F)F
inactive: [1] | [2] | [3] | [4] | [5] | CD40, CD40 (gene 958) | [6] | [8] | [9]

CC(C)(C)c1cc(CCC(=O)NCCCCCCNC(=O)CCc2cc(C(C)(C)C)c(O)c(C(C)(C)C)c2)cc(C(C)(C)C)c1O
inactive: [1] | [2] | [3] | [4] | [5] | CD40, CD40 (gene 958) | [6] | [8] | [9]

OCC(F)(F)C(F)(F)C(F)(F)CO
inactive: [1] | [2] | [3] | [4] | [5] | CD40, CD40 (gene 958) | [6] | [7] | [8] | [9]

Cc1cc(C)c(O)c(C(C)(C)C)c1
active: [1] 31.1 µM | [2] 28.8 µM | [3] 32.8 µM | [4] 30.2 µM | [5] 30.9 µM | CD40, CD40 (gene 958) 30.9 µM | [6] 32.1 µM | [8] 36.3 µM | [9] 32.7 µM

OCC(F)(F)C(F)(F)C(F)(F)C(F)(F)C(F)(F)C(F)(F)CO
inactive: [1] | [2] | [3] | [4] | [5] | CD40, CD40 (gene 958) | [6] | [7] | [8] | [9]

CN(C(=O)C(F)(F)C(F)(F)C(F)(F)F)[Si](C)(C)C
inactive: [1] | [2] | [3] | [4] | [5] | CD40, CD40 (gene 958) | [6] | [8] | [9]

CCN(CC)c1ccc(C=O)cc1
inactive: [1] | [2] | [3] | [4] | [5] | CD40, CD40 (gene 958) | [6] | [7] | [8] | [9]

CCOC(C=C(C)CCC=C(C)C)OCC
active: [1] 26 µM | [2] 31.2 µM | [4] 20 µM | [5] 3.97 µM | CD40, CD40 (gene 958) 30 µM | [6] 35 µM | [8] 31.9 µM | [9] 32.9 µM
inactive: [7]

NCC(F)(F)C(F)(F)C(F)(F)C(F)(F)C(F)(F)C(F)(F)C(F)(F)C(F)(F)F
inactive: [1] | [2] | [3] | [4] | [5] | CD40, CD40 (gene 958) | [6] | [8] | [9]

NC(=O)C(F)(F)C(F)(F)C(F)(F)C(F)F
inactive: [1] | [2] | [3] | [4] | [5] | CD40, CD40 (gene 958) | [6] | [8] | [9]

NCC(F)(F)C(F)(F)C(F)(F)C(F)(F)C(F)(F)C(F)(F)F
inactive: [1] | [2] | [3] | [4] | [5] | CD40, CD40 (gene 958) | [6] | [8] | [9]

NC(=O)C(F)(F)C(F)(F)C(F)(F)C(F)(F)C(F)(F)C(F)(F)C(F)(F)F
inactive: [1] | [2] | [3] | [4] | [5] | CD40, CD40 (gene 958) | [6] | [8] | [9]
